# Screens (PubChem BioAssay)
# Shown are actives, neighbours in structure and some others; about 10% of the full set was active somewhere.
# RORg inh: inhibitors of mouse ROR gamma transcriptional activity | P51450 | Drosophila S2 Gal4-RORgamma UAS-luciferase reporter, 20 h | Potency, µM (series often up to 53.6 µM), for the others: at the top dose activity change, negative = inhibition, hits mostly inhibitors | 5.4% of 310,000 active | AID 2551; further: on the % scale 0 is the no-effect control and ±100 the full control effect; nearly all actives have a fitted effect of over 60% in size
# Target sequence (P51450 whole entry, looked up, the tested form may be a part): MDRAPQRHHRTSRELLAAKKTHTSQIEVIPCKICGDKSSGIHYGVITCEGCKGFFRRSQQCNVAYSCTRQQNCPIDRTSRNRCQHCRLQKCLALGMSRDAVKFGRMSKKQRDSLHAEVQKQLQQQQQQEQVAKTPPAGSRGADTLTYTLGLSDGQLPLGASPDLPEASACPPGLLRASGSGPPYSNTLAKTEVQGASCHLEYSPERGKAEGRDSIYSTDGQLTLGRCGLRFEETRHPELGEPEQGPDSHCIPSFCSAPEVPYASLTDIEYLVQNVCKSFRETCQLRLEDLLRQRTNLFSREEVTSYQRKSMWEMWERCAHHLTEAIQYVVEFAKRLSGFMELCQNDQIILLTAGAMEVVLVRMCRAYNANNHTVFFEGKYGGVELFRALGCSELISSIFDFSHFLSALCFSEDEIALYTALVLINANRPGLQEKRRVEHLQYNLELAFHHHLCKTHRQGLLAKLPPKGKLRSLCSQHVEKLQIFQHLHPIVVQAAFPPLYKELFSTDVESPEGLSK
#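 Luminescence from a UAS-regulated Photinus luciferase reporter in stably transfected Drosophila Schneider cells is measured; decreased signal marks ROR gamma inhibition. Fusion expression is induced by 700 uM copper sulfate for 20 hr.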
# ELG1 DNA repair: inhibitors of ELG1-dependent DNA repair in HEK293T cells | HEK293T ELG1-luciferase reporter, luminescence, 16 h; DNA damage induced by 5-fluorouridine | Potency, µM (highest dose often 46.1 µM), without a hit: at the top dose activity change, negative = inhibition, usual class: inhibitors | 2.3% of 330,000 active; further: on the % scale 0 is the no-effect control and ±100 the full control effect; nearly all actives have a fitted effect of over 55% in size
#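 In this reporter screen, reduction of luminescence relative to DMSO vehicle indicated activity. Compounds and 5-fluorouridine were added together to 2,000 cells per well, incubated for 16 hr at 37 °C, then developed with ONE-Glo.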
# SW480 rerep: DNA re-replication induction in SW480 cells | SW480 DNA re-replication, Hoechst DNA content imaging, 48 h | Potency, µM (series often up to 46.1 µM), for the others: top-dose re-replication activation, most hits filed as activators | 1.8% of 340,000 active | AID 624297; further: % of control where 0% means no effect; nearly all actives have a fitted effect of over 55% in size
#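 Per well, 250 cells were exposed to pinned compound for 48 hr. Nuclear DNA was visualised with Hoechst (40 min, 37 C) and total object intensity recorded by fluorescence scanning.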
# Gal4-VP16 FLuc: counter-screen for ROR gamma inhibitors: Gal4-VP16 reporter. Potency, µM (doses to about 53.6 µM), inactives show at the highest dose activity, negative = inhibition, hits mostly inhibitors. Drosophila S2 Gal4-VP16 UAS-luciferase, luminescence, 20 h. 3.5% of 310,000 active. AID 2546;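 further: Gal4-VP16 expression switched on by copper sulfate through the metallothionein promoter; on the % scale 0 is the no-effect control and ±100 the full control effect; nearly all actives have a fitted effect of over 50% in size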
# MCF10A rerep: induces DNA re-replication in MCF 10a normal breast cells. 2.9% of 350,000 active. Potency, µM (titrated, usually from 46.1 µM), for the others: at the highest dose activity, positive = re-replication, most hits filed as activators. AID 624296. MCF 10A DNA re-replication, Hoechst nuclear intensity, 48 h; further: % of control where 0% means no effect; nearly all actives have a fitted effect of over 50% in size
# * marks the source's active call; other numbers are inactive results; ? = inconclusive; / = no result shown; [ ] = remark or other dose. The call rests on the fitted dose curve; in most records, active means well fitted curve in the direction sought with a large enough effect; inconclusive means small, poorly fitted or top-dose-only effect, or another doubt; inactive means no such curve, though single readings can be large; an effect the other way counts as inactive or inconclusive. Potency means the concentration at half of the fitted maximal effect.
SMILES,RORg inh,ELG1 DNA repair,SW480 rerep,Gal4-VP16 FLuc,MCF10A rerep
CC1CCN(C(=O)c2cc3c(ccc4ccccc43)o2)CC1,4.5µM*,?,0%,10µM*,-4%
N/C(=N\C(=S)Nc1ccccc1)c1ccccc1,7.9µM*,?,12%,?,5%
CC(NC(=O)NNC(N)=S)(C(F)(F)F)C(F)(F)F,?,0%,-4%,20µM*,0%
COc1ccc(-c2cc(NCc3ccccn3)n3ncnc3n2)cc1,2.8µM*,-17%,-2%,?,0%
CCC(CC)C(=O)NCCc1cc2c(C)ccc(C)c2[nH]c1=O,-14%,9%,0%,-4%,0%
Clc1ccc2c(N/N=C/c3ccccc3Br)ccnc2c1,-110%,-7%,?,18µM*,?
O=C(Nc1ccccc1N1CCCC1)c1cc(S(=O)(=O)N2CCOCC2)ccc1Cl,/,2%,-3%,/,-1%
Cc1cc(NC(=O)c2ccc(Cl)cc2Cl)n(-c2ccccc2)n1,/,1%,-39%,/,-4%
O=[N+]([O-])c1ccc(Nc2ccc(F)cc2)nc1,29%,?,0%,?,-2%
CN(CCN1CCOCC1)C(=O)c1cc(COc2ccc(F)c(F)c2)on1,-18%,?,?,2%,1%
O=C1NC2(CCCCC2)N=C1c1ccc(Br)cc1,13µM*,13%,-3%,?,2%
Cc1cc(Oc2ccccc2)nc(-c2ccccc2)n1,?,?,-8%,?,-6%
CCC1=NN2C(=N)/C(=C\c3cccn3-c3cccc(Cl)c3)C(=O)N=C2S1,11µM*,-16%,27%,7%,-5%
COc1ccc(C(=O)CC(=O)c2ccccc2O)cc1OC,7.1µM*,?,-10%,6%[10 µM],1%
CN1CCN(C(=O)CN(C)S(=O)(=O)c2cc(Cl)ccc2Cl)CC1,-12%,11%,15%,1%,-3%
O=C(Nc1cccc(S(=O)(=O)N2CCOCC2)c1)c1ccc2c(=O)n3c(nc2c1)CCCCC3,16%,12µM*,-6%,-3%,?
CCC(=O)NC1=C(Cl)C(=O)C(NC(=O)CC)=C(Cl)C1=O,2.8µM*,-9%,13%,7.1µM*,?
O=C(O)c1ccc(-c2ccc(/C=c3/sc4nc5ccccc5n4c3=O)o2)cc1Cl,-26%,8%,-6%,-24%,2%
CCCCn1c(N)c(N(CC(C)C)C(=O)c2cnccn2)c(=O)[nH]c1=O,/,-4%,18µM*,/,-3%
Clc1nccnc1N/N=C/c1ccc(Br)cc1,4.5µM*,?,-14%,?,2%
CCC(=O)Nc1c(-c2ccccc2Cl)c(=O)c2ccccc2n1C,4%,22%,-55%,-5%,-2%
CCN1CCN(C(=O)N(CC(=O)Nc2ccc(C(N)=O)cc2)S(=O)(=O)c2ccc(C)cc2)CC1,/,?,-2%,/,7%
Cc1ccc(-n2c(CC#N)n[nH]c2=S)c(C)c1,-41%,-2%,-8%,-11%,-1%
O=C1CSC(c2cccs2)N1c1ccccc1 (stereo unspecified),23%,13%,-2%,-1%,-3%
COc1ccccc1CC(=O)Nc1cc(OC)c(NC(=O)c2ccccc2)cc1OC,?,16µM*,3%,-29%,2%
SMILES,RORg inh,ELG1 DNA repair,SW480 rerep,Gal4-VP16 FLuc,MCF10A rerep
COc1ccc(Cc2ccccc2C(=O)O)cc1,/,/,-6%,/,-3%
CC(=O)O[C@@H]1C[C@H]2C(C)(C)C(=O)C=C[C@]2(C)[C@H]2CC[C@@]3(C)[C@H](c4ccoc4)OC(=O)[C@H]4O[C@]43[C@@]21C,?,?,4.1µM*,-11%,?
COc1ccc2[nH]c(=O)c(CN(Cc3cccs3)C(=S)Nc3cccc(C)c3)cc2c1,-5%,5.8µM*,/,-10%,?
CC(C)(C)c1ccc(C(=O)c2c[nH]c(C(=O)NCCc3ccccn3)c2)cc1,-4%,?,-2%,-20%,-2%
C/C(=N\NC(=O)c1cc(-c2cccs2)nc2ccccc12)c1ccccn1,0.1µM*,-17%,1.6µM*,0.56µM*,?
Cc1cccc(NC(=S)NC(=O)CCc2ccccc2)c1C,2.5µM*,8%,0%,?,-4%
Cc1onc(-c2ccccc2)c1C(=O)OCCOc1cccc(Cl)c1,77%,-15%,6.5µM*,-1%,21µM*
Cc1cc(C)c(NC(=O)CC(=O)c2ccccc2)c(Cl)c1,28%,28%,10%,-15%,2%
CSc1nsc(/C=C/Nc2ccc(C)c(C)c2)c1C#N,44%,0%,18µM*,-5%,1.2µM*
CC(=O)Nc1ccc(/C=N/Nc2nc3ccccc3[nH]2)cc1,?,?,23%,-5%,7%
CCCn1c(NC(=O)c2ccc([N+](=O)[O-])o2)nc2ccccc21,/,?,21µM*,/,?
O=C(Nc1ccc2c(c1)CCC2)c1cc2ccccc2o1,?,?,0%,-4%,22%
CCOc1ccc(C2=Nn3c(nnc3-c3ccc(OC)cc3)SC2)cc1,-2%,?,5.8µM*,-5%,?
CC1(C)CC(=O)C2=C(C1)Oc1ncn(Cc3ccco3)c(=N)c1C2c1ccccc1 (stereo unspecified),-13%,?,9%,2%,-3%
COc1cccc2sc3cc(NCc4ccc5c(c4)OCO5)ccc3c(=O)c12,/,?,?,/,4.1µM*
CCN1CC(=O)Nc2cc(S(=O)(=O)N3CCOCC3)ccc21,-10%,2%,1%,-8%,?
Cc1n[nH]c(C)c1CCc1nc2c3ccccc3nc(SCC(=O)Nc3ccccc3F)n2n1,?,?,0%,?,?
O=c1c2cc(F)ccc2[nH]c(=S)n1Cc1ccc(F)cc1,1.4µM*,0%,-6%,3.2µM*,?
